# Laboratory results published in paper PMC7862700, “An all-to-all approach to the identification of sequence-specific readers for epigenetic DNA modifications on cytosine”.
# Key:
# Test in all cases: DAPPL (digital affinity profiling via proximity ligation, sequencing); 10 mM Tris-HCl pH 7.5, 50 mM NaCl, 1 mM DTT, 4% glycerol, room temperature, 30 min; GST-TFs on glutathione beads, 16-mer random dsDNA library, 0.1% formaldehyde crosslink after washing; high values mean tight binding
# FLI1 = molecular target: T1, FLI1 (Homo sapiens, UniProt Q01543 1-452); conditions: protein: recombinant; tags: N-terminal GST; dsDNA, one strand shown
# T1 sequence: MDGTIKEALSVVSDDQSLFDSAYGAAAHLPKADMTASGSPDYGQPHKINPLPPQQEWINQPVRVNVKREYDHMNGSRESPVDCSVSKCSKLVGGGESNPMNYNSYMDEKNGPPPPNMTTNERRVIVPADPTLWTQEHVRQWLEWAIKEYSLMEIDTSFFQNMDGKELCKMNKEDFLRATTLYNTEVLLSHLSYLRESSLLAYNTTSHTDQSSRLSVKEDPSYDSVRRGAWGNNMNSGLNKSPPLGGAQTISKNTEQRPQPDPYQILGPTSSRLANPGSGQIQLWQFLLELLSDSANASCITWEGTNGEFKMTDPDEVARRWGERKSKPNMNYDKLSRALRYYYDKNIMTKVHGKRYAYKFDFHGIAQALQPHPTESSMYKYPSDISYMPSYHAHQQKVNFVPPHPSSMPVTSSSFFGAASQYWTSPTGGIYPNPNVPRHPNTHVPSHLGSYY
# In short: (§1)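 A tag-only sample was pooled with DNA-barcoded human transcription factors that had been expressed in yeast as GST fusions and captured on glutathione beads. The pools were incubated for 30 min at room temperature with 200 nmole of a random double-stranded 16-mer DNA library in Tris/NaCl/DTT/glycerol buffer, then washed, crosslinked with 0.1% formaldehyde, proximity-ligated (BsaI/T4 ligase, 1 h, 37 °C), PCR-amplified and sequenced on an Illumina NextSeq500. Binding signal is each hexamer's read frequency for a factor divided by its frequency for the tag-only sample.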
# ELK1 = molecular target: T2, ELK1 (Homo sapiens, UniProt P19419 1-428); conditions: protein: recombinant; tags: N-terminal GST; dsDNA, one strand shown
# T2 sequence: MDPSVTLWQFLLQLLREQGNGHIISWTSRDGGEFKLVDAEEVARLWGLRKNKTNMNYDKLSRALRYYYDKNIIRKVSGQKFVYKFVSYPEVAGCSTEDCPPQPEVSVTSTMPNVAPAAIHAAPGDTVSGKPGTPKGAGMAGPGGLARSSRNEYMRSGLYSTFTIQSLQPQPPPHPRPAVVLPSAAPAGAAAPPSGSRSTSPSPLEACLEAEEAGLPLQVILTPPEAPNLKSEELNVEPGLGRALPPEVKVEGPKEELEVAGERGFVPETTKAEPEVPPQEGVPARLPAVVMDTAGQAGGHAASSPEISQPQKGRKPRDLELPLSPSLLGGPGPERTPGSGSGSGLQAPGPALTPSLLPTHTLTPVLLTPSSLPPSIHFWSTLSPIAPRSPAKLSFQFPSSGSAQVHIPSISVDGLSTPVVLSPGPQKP
# In short: as §1
# GABPA = molecular target: T3, GABPA (Homo sapiens, UniProt Q06546 1-454); conditions: protein: recombinant; tags: N-terminal GST; dsDNA, one strand shown
# T3 sequence: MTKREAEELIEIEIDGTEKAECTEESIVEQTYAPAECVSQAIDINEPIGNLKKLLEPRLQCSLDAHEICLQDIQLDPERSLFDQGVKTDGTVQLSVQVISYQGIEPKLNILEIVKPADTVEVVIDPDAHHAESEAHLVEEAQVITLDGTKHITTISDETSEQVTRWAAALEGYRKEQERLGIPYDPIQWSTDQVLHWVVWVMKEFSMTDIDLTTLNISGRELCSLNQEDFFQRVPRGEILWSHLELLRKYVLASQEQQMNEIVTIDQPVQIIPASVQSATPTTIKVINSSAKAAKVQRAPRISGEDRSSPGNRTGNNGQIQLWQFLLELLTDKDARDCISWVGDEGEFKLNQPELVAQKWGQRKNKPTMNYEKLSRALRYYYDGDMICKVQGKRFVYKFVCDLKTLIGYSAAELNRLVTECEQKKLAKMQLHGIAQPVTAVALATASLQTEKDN
# In short: as §1
# ERG = molecular target: T4, ERG (Homo sapiens, UniProt P11308 1-479); conditions: protein: recombinant; tags: N-terminal GST; dsDNA, one strand shown
# T4 sequence: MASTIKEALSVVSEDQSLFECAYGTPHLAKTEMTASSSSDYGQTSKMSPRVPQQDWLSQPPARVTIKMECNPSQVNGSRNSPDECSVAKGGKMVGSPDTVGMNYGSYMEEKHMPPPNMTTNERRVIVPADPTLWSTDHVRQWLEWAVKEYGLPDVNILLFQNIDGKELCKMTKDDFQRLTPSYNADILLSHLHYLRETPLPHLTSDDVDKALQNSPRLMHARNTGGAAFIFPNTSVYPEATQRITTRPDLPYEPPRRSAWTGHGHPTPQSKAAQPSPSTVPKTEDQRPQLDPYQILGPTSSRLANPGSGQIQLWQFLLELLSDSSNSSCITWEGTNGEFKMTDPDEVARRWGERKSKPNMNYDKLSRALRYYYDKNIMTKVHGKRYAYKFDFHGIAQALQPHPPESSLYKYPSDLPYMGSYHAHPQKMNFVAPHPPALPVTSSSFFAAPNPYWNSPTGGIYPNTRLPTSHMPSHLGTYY
# In short: as §1
# ELF1 = ELF1 (Homo sapiens, UniProt P32519 1-619); conditions: protein: recombinant; tags: N-terminal GST; dsDNA, one strand shown
# Sequence of ELF1 (P32519 whole entry): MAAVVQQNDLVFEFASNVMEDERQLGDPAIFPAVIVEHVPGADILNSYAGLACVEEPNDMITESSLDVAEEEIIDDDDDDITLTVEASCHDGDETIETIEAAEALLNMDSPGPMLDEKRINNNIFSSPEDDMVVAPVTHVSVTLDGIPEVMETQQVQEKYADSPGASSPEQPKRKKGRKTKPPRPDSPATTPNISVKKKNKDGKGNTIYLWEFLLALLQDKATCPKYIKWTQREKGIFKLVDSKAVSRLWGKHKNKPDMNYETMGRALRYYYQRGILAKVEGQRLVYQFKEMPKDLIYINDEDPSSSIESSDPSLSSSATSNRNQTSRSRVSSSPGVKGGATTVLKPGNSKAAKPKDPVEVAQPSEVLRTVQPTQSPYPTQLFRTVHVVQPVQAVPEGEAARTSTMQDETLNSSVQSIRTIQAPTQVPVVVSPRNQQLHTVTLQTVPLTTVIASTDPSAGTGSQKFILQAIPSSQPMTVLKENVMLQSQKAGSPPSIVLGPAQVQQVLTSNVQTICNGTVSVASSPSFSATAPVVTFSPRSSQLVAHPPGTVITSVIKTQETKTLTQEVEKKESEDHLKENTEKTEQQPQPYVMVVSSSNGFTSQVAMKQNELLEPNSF
# In short: as §1
# EHF = molecular target: T5, EHF (Homo sapiens, UniProt Q9NZC4 1-300); conditions: protein: recombinant; tags: N-terminal GST; dsDNA, one strand shown
# T5 sequence: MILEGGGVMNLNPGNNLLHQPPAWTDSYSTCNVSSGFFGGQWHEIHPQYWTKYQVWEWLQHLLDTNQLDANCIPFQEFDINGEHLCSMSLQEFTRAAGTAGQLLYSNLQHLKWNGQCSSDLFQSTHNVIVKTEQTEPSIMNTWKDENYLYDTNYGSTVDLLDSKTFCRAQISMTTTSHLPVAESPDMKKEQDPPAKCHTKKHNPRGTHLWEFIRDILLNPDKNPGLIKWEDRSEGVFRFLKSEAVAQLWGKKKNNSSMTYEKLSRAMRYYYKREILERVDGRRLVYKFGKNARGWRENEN
# In short: as §1
# SPI1 = SPI1 (Homo sapiens, UniProt P17947 1-270); conditions: protein: recombinant; tags: N-terminal GST; dsDNA, one strand shown
# In short: as §1
# SPIB = SPIB (Homo sapiens, UniProt Q01892 1-262); conditions: protein: recombinant; tags: N-terminal GST; dsDNA, one strand shown
# Sequence of SPIB (Q01892 whole entry): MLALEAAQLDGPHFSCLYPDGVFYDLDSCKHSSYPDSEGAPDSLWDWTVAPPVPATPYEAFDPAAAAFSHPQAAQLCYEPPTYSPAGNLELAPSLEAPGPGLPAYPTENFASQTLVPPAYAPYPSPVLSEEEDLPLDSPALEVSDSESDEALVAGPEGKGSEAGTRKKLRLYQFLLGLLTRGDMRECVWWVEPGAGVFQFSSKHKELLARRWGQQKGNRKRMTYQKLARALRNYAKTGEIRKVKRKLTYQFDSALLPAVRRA
# In short: as §1
# ELK3 = molecular target: T6, ELK3 (Homo sapiens, UniProt P41970 1-407); conditions: protein: recombinant; tags: N-terminal GST; dsDNA, one strand shown
# T6 sequence: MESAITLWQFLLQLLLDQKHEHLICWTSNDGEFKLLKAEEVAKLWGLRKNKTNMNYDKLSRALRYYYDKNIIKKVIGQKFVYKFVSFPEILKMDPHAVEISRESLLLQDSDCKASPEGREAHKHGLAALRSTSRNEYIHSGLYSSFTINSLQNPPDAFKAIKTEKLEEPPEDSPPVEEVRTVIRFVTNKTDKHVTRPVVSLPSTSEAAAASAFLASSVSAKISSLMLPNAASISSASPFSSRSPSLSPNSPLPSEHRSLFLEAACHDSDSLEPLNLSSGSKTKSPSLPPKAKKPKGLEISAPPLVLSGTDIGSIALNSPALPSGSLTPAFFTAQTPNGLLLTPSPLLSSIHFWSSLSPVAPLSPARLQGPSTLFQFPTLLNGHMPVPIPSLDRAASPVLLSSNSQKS
# In short: as §1
# FEV = molecular target: T7, FEV (Homo sapiens, UniProt Q99581 1-238); conditions: protein: recombinant; tags: N-terminal GST; dsDNA, one strand shown
# T7 sequence: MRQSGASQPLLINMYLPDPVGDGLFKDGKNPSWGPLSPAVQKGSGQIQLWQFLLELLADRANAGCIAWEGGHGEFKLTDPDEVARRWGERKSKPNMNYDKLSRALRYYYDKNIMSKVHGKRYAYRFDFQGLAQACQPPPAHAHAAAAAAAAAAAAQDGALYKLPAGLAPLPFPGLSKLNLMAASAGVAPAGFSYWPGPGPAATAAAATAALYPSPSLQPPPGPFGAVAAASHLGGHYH
# In short: as §1
# ETV5 = ETV5 (Homo sapiens, UniProt P41161 1-510); conditions: protein: recombinant; tags: N-terminal GST; dsDNA, one strand shown
# Sequence of ETV5 (P41161 whole entry): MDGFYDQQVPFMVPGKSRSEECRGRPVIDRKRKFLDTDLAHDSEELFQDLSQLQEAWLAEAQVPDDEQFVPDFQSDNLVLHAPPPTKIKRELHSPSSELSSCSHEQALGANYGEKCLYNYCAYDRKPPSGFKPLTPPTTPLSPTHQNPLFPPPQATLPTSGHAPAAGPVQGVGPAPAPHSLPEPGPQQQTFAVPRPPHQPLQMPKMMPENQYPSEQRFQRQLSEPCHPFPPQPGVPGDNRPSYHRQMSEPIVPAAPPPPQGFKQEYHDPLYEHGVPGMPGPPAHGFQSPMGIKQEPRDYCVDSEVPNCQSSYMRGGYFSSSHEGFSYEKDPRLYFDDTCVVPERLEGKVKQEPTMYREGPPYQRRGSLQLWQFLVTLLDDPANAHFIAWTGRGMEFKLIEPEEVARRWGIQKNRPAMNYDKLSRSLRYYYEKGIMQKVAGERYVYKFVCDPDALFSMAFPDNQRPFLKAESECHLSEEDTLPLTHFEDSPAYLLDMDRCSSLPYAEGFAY
# In short: as §1
# HSF1 = HSF1 (Homo sapiens, UniProt Q00613 1-529); conditions: protein: recombinant; tags: N-terminal GST; chain copies: 3; dsDNA, one strand shown
# Sequence of HSF1 (Q00613 whole entry): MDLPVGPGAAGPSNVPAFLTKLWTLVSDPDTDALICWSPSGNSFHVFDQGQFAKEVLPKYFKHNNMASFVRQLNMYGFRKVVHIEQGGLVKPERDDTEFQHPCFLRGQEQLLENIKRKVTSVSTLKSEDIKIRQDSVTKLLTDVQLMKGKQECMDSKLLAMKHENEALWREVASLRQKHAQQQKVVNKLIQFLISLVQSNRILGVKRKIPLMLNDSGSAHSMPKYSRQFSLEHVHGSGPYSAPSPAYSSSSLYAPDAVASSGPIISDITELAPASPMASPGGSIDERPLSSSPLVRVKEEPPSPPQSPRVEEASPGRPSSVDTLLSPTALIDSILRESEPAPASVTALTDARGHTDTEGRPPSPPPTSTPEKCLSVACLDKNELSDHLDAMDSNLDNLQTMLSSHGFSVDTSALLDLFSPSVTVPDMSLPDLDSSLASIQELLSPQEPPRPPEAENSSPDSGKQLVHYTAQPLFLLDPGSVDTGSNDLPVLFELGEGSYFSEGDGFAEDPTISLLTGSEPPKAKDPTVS
# In short: as §1
# SPIC = molecular target: T8, SPIC (Homo sapiens, UniProt Q8N5J4 1-248); conditions: protein: recombinant; tags: N-terminal GST; dsDNA, one strand shown
# T8 sequence: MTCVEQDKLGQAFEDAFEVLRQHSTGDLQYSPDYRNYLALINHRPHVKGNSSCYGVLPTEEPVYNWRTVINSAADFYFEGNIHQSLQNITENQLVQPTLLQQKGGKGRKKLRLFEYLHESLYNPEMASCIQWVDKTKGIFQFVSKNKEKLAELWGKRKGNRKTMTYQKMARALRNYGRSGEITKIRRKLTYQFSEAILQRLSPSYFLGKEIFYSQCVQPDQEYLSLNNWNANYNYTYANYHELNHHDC
# In short: as §1
# ELF4 = ELF4 (Homo sapiens, UniProt Q99607 1-663); conditions: protein: recombinant; tags: N-terminal GST; dsDNA, one strand shown
# Sequence of ELF4 (Q99607 whole entry): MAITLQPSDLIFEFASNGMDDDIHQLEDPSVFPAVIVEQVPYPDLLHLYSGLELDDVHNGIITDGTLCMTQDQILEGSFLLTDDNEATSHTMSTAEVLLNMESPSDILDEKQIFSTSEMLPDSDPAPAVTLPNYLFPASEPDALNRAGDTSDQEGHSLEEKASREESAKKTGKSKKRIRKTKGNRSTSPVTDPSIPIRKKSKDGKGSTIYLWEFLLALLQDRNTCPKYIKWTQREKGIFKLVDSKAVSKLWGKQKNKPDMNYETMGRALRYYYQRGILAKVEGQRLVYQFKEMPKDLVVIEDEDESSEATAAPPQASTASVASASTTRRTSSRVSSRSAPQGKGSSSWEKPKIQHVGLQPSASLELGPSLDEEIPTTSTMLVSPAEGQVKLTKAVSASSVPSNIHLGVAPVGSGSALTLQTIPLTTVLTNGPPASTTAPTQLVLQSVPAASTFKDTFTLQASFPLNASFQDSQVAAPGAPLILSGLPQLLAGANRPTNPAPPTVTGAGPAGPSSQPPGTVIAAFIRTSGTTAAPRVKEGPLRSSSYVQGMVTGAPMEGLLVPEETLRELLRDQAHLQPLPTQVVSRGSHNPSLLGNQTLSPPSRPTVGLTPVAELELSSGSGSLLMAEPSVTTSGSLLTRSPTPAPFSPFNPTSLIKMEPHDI
# In short: as §1
# ELK4 = molecular target: T9, ELK4 (Homo sapiens, UniProt P28324-2 1-405); conditions: protein: recombinant; tags: N-terminal GST; dsDNA, one strand shown
# T9 sequence: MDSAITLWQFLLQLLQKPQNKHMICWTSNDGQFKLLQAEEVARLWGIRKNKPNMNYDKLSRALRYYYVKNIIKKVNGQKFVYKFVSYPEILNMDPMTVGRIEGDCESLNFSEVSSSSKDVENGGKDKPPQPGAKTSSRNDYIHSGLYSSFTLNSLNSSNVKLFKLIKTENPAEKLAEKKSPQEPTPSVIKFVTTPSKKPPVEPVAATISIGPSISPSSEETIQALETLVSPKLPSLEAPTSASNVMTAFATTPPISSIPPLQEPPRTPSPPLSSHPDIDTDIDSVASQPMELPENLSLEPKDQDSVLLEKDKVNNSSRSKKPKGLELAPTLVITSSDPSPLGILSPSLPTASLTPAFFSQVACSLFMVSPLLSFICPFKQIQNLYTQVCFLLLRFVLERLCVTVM
# In short: as §1
# ETV2 = molecular target: T10, ETV2 (Homo sapiens, UniProt O00321 1-342); conditions: protein: recombinant; tags: N-terminal GST; dsDNA, one strand shown
# T10 sequence: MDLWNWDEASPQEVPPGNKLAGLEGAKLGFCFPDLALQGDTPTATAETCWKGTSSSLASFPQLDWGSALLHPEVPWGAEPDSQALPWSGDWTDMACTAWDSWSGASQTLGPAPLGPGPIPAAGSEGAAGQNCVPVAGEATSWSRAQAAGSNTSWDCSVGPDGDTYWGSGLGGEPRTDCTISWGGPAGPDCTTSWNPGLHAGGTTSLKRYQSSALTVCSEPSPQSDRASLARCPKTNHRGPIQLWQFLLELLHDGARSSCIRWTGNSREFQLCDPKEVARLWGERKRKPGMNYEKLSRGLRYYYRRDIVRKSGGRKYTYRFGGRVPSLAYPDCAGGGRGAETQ
# In short: as §1
# ELF3 = molecular target: T11, ELF3 (Homo sapiens, UniProt P78545 1-371); conditions: protein: recombinant; tags: N-terminal GST; dsDNA, one strand shown
# T11 sequence: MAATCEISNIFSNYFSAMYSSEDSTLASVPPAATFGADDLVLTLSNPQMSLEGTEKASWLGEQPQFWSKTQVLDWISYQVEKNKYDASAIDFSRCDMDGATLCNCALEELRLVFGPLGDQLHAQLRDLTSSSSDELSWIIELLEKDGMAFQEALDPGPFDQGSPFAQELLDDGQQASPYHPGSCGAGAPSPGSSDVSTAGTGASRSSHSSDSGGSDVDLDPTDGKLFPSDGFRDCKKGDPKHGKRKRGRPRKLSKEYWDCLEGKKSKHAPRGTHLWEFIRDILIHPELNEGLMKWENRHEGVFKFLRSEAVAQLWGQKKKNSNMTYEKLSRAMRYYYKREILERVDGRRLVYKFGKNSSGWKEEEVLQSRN
# In short: as §1
# CRX = CRX (Homo sapiens, UniProt O43186 1-299); conditions: protein: recombinant; tags: N-terminal GST; dsDNA, one strand shown
# Sequence of CRX (O43186 whole entry): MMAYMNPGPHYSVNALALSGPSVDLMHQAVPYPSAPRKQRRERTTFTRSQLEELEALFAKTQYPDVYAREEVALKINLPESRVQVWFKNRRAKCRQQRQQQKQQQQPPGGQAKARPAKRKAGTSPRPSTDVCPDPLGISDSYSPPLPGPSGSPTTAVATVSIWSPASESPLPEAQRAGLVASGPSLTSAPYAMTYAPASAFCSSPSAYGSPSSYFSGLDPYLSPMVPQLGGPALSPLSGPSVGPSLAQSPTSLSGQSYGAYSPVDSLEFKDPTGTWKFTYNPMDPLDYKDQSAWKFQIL
# In short: as §1
# ETV1 = ETV1 (Homo sapiens, UniProt P50549 1-477); conditions: protein: recombinant; tags: N-terminal GST; dsDNA, one strand shown
# Sequence of ETV1 (P50549 whole entry): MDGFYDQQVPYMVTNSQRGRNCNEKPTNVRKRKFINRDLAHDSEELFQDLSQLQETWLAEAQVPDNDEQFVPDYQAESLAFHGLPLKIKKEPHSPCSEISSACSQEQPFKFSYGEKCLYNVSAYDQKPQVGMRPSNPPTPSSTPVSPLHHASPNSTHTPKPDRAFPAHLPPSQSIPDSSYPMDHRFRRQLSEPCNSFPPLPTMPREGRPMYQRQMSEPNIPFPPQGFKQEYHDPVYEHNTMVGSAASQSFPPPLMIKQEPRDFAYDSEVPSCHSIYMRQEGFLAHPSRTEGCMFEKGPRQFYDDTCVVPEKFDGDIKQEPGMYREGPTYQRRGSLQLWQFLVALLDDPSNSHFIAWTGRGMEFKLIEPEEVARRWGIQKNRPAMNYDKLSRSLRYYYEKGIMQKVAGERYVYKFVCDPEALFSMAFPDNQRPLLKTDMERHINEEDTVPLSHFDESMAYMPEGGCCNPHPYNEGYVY
# In short: as §1
sequence,measurement,setting,value
TATGGT,binding signal,FLI1,"1.38 fold enrichment (6-mer frequency, TF over GST control)"
same,binding signal,ELK1,"1.3 fold enrichment (6-mer frequency, TF over GST control)"
same,binding signal,GABPA,"1.32 fold enrichment (6-mer frequency, TF over GST control)"
same,binding signal,ERG,"1.22 fold enrichment (6-mer frequency, TF over GST control)"
same,binding signal,ELF1,"1.37 fold enrichment (6-mer frequency, TF over GST control)"
same,binding signal,EHF,"1.39 fold enrichment (6-mer frequency, TF over GST control)"
same,binding signal,SPI1,"1.28 fold enrichment (6-mer frequency, TF over GST control)"
same,binding signal,SPIB,"1.3 fold enrichment (6-mer frequency, TF over GST control)"
same,binding signal,ELK3,"1.17 fold enrichment (6-mer frequency, TF over GST control)"
same,binding signal,FEV,"1.24 fold enrichment (6-mer frequency, TF over GST control)"
same,binding signal,ETV5,"1.38 fold enrichment (6-mer frequency, TF over GST control)"
same,binding signal,HSF1,"1.16 fold enrichment (6-mer frequency, TF over GST control)"
same,binding signal,SPIC,"1.49 fold enrichment (6-mer frequency, TF over GST control)"
same,binding signal,ELF4,"1.34 fold enrichment (6-mer frequency, TF over GST control)"
same,binding signal,ELK4,"1.44 fold enrichment (6-mer frequency, TF over GST control)"
same,binding signal,ETV2,"1 fold enrichment (6-mer frequency, TF over GST control)"
same,binding signal,ELF3,"1.5 fold enrichment (6-mer frequency, TF over GST control)"
same,binding signal,CRX,"1.29 fold enrichment (6-mer frequency, TF over GST control)"
same,binding signal,ETV1,"1.27 fold enrichment (6-mer frequency, TF over GST control)"
